Reference: PubChem BioAssay AID624330 (Southern Research Specialized Biocontainment Screening …, 2012)
Screen size: about 340,000 compounds; about 2,100 (0.62%) were called active.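 How the source made its calls: active means first-screen hits whose inhibition reached a set limit at any dose in the follow-up dose series; inconclusive means inhibition above the set first-screen limit but never retested; inactive means the rest.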 These entries were drawn from the full list. Results with a measured potency or affinity are listed apart.

Target: Rac GTPase-activating protein 1 (Homo sapiens) (UniProt Q9H0H5)
Sequence (Q9H0H5 whole entry, looked up): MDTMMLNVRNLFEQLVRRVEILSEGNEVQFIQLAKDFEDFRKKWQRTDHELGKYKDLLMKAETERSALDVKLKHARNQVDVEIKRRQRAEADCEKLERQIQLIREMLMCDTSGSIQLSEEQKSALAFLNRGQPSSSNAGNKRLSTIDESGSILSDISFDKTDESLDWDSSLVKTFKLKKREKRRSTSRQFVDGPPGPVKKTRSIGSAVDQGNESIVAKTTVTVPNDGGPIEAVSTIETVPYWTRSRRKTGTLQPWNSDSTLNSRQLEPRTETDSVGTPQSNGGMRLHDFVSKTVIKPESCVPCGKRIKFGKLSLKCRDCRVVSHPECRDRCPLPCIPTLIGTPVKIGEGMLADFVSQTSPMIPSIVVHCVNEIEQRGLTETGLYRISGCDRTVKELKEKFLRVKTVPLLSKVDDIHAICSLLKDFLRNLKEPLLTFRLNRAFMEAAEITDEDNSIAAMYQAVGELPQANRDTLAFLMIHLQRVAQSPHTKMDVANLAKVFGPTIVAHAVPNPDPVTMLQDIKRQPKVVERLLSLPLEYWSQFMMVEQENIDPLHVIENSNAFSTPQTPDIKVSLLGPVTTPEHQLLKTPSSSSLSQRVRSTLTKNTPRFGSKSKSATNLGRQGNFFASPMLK
Experiment: blockers of MgcRacGAP-driven Rac1 GTP hydrolysis – biochemical, ADP Hunter fluorescence, primary and confirmatory, confirmation (AID 624330);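 further: fluorescence reports GDP produced by GAP-driven GTP hydrolysis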
Conditions: MgcRacGAP-stimulated Rac1 GTP hydrolysis, at 30 µM, hits give high values, GST-tagged Rac1 F28L mutant substrate

inhibition, inactive:
Nn1c(SCC(=O)NCCC2=CCCCC2)nnc1C(F)(F)F 9.95%
Cc1cccc(NC(=O)CSc2nnc(C)n2Cc2ccccc2)c1 -8.45%
O=C(NCCc1nc(-c2ccccc2)cs1)c1ccc(Br)cc1 -0.49%
CC(=O)N(Nc1ccccc1)c1ccccc1 -0.89%
COc1ccc(C=C2C=C(C(C)(C)C)C(=O)C(C(C)(C)C)=C2)cc1OC 15.6%
CC(=O)OCCCN1c2ccccc2Nc2nnc(-c3ccccc3)cc21 6.92%
CCCCc1ccc(NC(=O)c2ccc(N(C)S(C)(=O)=O)cc2)cc1 -2.51%
CCN(CC)CCNc1ccc(Cl)cc1[N+](=O)[O-] 4.03%
CCN(CC)CCNc1cccc2sc3ccccc3c(=O)c12 19.4%
C#CCOCCOCCOCCNc1nc(N2CCN(C(=O)[C@H]([C@@H](C)CC)n3cc(CCCN=C(N)N)nn3)CC2)nc(N2CCN(C(=O)[C@H](CCCCN)n3cc(CCC(=O)O)nn3)CC2)n1 -4.54%
O=C(CCS(=O)(=O)c1ccc(F)cc1)Nc1ccc(N2CCN(Cc3ccccc3)CC2)cc1 3.53%
CC(=O)Nc1ccc(N2CCN(Cc3ccccc3)CC2)cc1 11.2%
CCOc1ccc(CNc2ccc(N3CCN(Cc4ccccc4)CC3)cc2)cc1 30.8%
O=C(CN1CCN(Cc2ccc(F)cc2)CC1)NCc1ccccc1 9.4%
Cc1ccc(NC(=O)c2ccccc2Cl)cc1-n1cnnn1 3.88%
CCOc1ccc(S(=O)(=O)NN2Cc3ccccc3C2=N)cc1 7.55%
COc1ccc(OC)c(S(=O)(=O)N(C)CC(=O)N2CCN(c3ccc(F)cc3)CC2)c1 5.44%
Cc1cc(C(=O)NC2CCCC2)on1 2.61%
COc1ccc2c(c1)C(=NNC(=O)c1ccccn1)c1cc(OC)ccc1-2 12.9%
CCOc1ccc2c(c1)C(=NNC(=O)c1ccccn1)c1cc(OCC)ccc1-2 -24.9%
Cc1cc(C)n(C(=O)CNc2cccc(Cl)c2C)n1 5.52%
Cc1ccc(NC2(C#N)CCCC2)cc1 4.1%
N#CC1(Nc2ccc(Br)cc2)CCCC1 2.57%
COc1ccc(C(CNC(=O)c2ccc(S(=O)(=O)N(C)C)cc2)N2CCCC2)cc1 (stereo not given) -5.33%
N#CC1(NC(=O)CSc2nnc3n2CCCCC3)CCCCC1 4.53%
CC(NC(=O)COC(=O)c1ccc(S(=O)(=O)N2CCOCC2)cc1)c1ccccc1 (stereo not given) -3.85%
Cc1c(NC(=O)Cc2cccs2)cccc1[N+](=O)[O-] 6.13%
Oc1ccc(/C=N/Nc2cc(N3CCCC3)nc(N3CCCC3)n2)cc1 7.45%
Cc1cccc(/C=N/Nc2cc(N3CCOCC3)nc(N3CCOCC3)n2)c1 -20.8%
Oc1ccccc1/C=N/Nc1cc(N2CCCC2)nc(N2CCCC2)n1 -4.19%
Oc1cccc(/C=N/Nc2cc(N3CCOCC3)nc(N3CCOCC3)n2)c1 18.3%
CC(C)c1ccc(/C=N/Nc2cc(N3CCOCC3)nc(N3CCOCC3)n2)cc1 2.24%
Oc1ccc(/C=N/Nc2cc(N3CCCC3)nc(N3CCCC3)n2)cc1O 23.7%
O=C(Cn1c(-c2ccccc2)noc1=O)N1CCC(Cc2ccccc2)CC1 5.27%
O=C(CNCc1ccccc1)Nc1cccc(Cl)c1Cl 27.2%
CCCCCN(C(=O)CCC(=O)OCC(=O)c1c(C)cc(C)cc1C)c1c(N)n(CCCC)c(=O)[nH]c1=O 3.32%
CCN(C(=O)c1c(N)cnn1C)c1ccccc1 -2.97%
COc1ccc(N2CCN(C(=O)COC(=O)c3cccc(S(=O)(=O)Nc4cccc(C)c4)c3)CC2)cc1 5.68%
CCOC(=O)c1oc2cccc(O)c2c1C 5.83%
CCOC(=O)c1oc2cc(C)cc(C)c2c1C 4.4%
Cc1ccc(-n2ncc3c2CC(C)(C)CC3NC(=O)c2c(C)noc2C)cc1 (stereo not given) 5.31%
CC(=O)Nc1ccc(S(=O)(=O)Nc2cc(C)cn(Cc3ccccc3)c2=O)cc1 3.18%
O=C(CN1CCN(S(=O)(=O)c2ccc(F)c(Cl)c2)CC1)N1CCc2ccccc2C1 2.62%
COc1ccc(S(=O)(=O)N2CCN(CC(=O)N3CCc4ccccc4C3)CC2)cc1OC 7.25%
O=C(CN1CCN(S(=O)(=O)c2ccc3ccccc3c2)CC1)N1CCc2ccccc2C1 10.7%
O=C(CN1CCN(S(=O)(=O)c2cc(C(F)(F)F)ccc2Cl)CC1)N1CCc2ccccc2C1 9.9%
Cc1cc(OCC(=O)NCC(c2ccc(F)cc2)N2CCOCC2)ccc1Cl (stereo not given) 3.16%
O=C(CCc1ccc(S(=O)(=O)N2CCOCC2)cc1)Oc1ccccc1 8.54%
O=C(CN1CCCC1)Nc1c2c(nc3ccccc13)N(Cc1ccccc1)CC2 3.93%
CN1CCN(CC(=O)Nc2cc(N(C)C)nc3ccccc23)CC1 27.1%
CN(C)c1cc(NC(=O)CN2CCOCC2)c2ccccc2n1 0.97%
CCCCc1nc2ccccc2c(NC(=O)CNC(C)(C)C)c1CCC 20.5%
O=C(CN1CCCCC1)Nc1c2c(nc3ccccc13)N(c1ccccc1)CC2 20.7%
CCCCc1nc2ccccc2c(NC(=O)CN2CCCC2)c1CCC 28.9%
CCCn1c(=O)c(C(=O)NCC2CCCO2)c(O)c2ccccc21 (stereo not given) 5.01%
O=C1c2ccccc2C(=O)N1CCCCNc1ccccc1 -2.64%
COC(=O)c1sc2ncccc2c1OCc1ccc(Cl)cc1 1.91%
N#C/C(=C\c1ccc2c(c1)OCCO2)C(=O)NC1CCCCC1 4%
C=CCOC(=O)COc1ccc2c(C)c(C)c(=O)oc2c1C -6.38%
COCCNC(=O)c1cc2c(=O)[nH]c3ccccc3c2s1 6.07%
